Screening data (PubChem BioAssay)
MRP1 act: H69AR viability gain despite doxorubicin, primary screen, MRP-1 activator project, H69AR cells, CellTiter-Glo. viability increase, % at 10 µM. viability rescue. hit rate 0.61% among 140,000;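 active = viability gain under doxorubicin at or above a set limit, the compound median plus 3 SD, cut at about 4.7% in these data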;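 also: MRP-1 overexpressing cells given doxorubicin 25 µM after compound pretreatment; 18-22 h compound pretreatment then 72 h with doxorubicin before readout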
CD11b adhes enh: enhancers of CD11b/CD18 adhesion to fibrinogen, primary screen, K562 cells, luminescence; Integrin beta-2 (Homo sapiens) + Integrin alpha-M (Homo sapiens), P05107+P11215; ATPlite luminescence; activation, % at 10 µM; hit rate 0.07% among 93,000; AID 1499, 2009;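 active = 10 µM primary screen giving 50% or more activity, confirmed by 40% or more on retest at that dose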
Phagocytosis inh: inhibitors of macrophage phagocytosis, primary screen, imaging, J774A.1 cells, IgG beads; J774A.1 macrophage IgG-bead phagocytosis; inhibition, % at 5 µM; hit rate 0.07% among 110,000; AID 1029, 2008;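 active = inhibition above the mean of the plate negative controls plus 5 SD, cut at about 13% in these data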;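 also: phagocytic index as fraction of beads internalized from green versus red external bead signal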
Smad3 FoxH1 inh: Smad3/FoxH1 peptide binding inhibitors, primary screen, biochemical, TR-FRET. TR-FRET Smad3/Dy647-FoxH1 peptide binding, europium anti-His. Mothers against decapentaplegic homolog 3 (Homo sapiens), P84022. inhibition, % at 25 µM. hit rate 0.29% among 88,000;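 active = compounds that reduce the energy-transfer binding signal between the protein and its labelled peptide by more than half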
Target sequence (P84022 whole entry, looked up): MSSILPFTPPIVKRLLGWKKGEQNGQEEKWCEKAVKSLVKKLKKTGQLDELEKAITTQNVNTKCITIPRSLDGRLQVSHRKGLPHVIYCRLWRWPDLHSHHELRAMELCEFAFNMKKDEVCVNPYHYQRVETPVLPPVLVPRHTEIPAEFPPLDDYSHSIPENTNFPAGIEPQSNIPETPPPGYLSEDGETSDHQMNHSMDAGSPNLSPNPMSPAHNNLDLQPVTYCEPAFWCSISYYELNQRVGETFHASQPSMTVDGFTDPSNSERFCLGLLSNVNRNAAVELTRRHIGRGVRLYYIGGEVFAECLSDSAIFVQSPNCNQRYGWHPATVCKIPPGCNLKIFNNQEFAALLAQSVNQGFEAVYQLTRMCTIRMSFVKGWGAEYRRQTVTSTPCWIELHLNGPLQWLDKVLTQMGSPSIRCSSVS
MRP resist rev: reversal of MRP1-mediated doxorubicin resistance, primary screen, H69AR cells, doxorubicin co-treatment | H69AR cells + 2 uM doxorubicin, CellTiter-Glo, 72 h | hit rate 0.04% among 85,000 | AID 602, 2007 | differential viability (reversal), % at 10 µM;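 active = viability drop by adding the cancer drug above about 55%, with treated viability meeting a 40% cutoff, limit read from the data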;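 also: larger differential means the compound sensitizes cells more to doxorubicin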
Mac1 fbg inh: inhibitors of CD11b/CD18 adhesion to fibrinogen, primary screen, K562 cells, luminescence; Integrin beta-2 (Homo sapiens) + Integrin alpha-M (Homo sapiens), P05107+P11215; ATPlite luminescence; Mn2+ added to activate the integrin; inhibition, % at 10 µM; hit rate 0.54% among 93,000; AID 1497, 2009;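 active = primary inhibition of 50% or more at 10 µM, then 40% or more on retest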
A number is an active result; - = inactive; . = no result given; [ ] = another dose, or the depositor's remark. A selection: hits, their analogues and other compounds. The true share with any hit is near 1.2%.

SMILES	MRP1 act	CD11b adhes enh	Phagocytosis inh	Smad3 FoxH1 inh	MRP resist rev	Mac1 fbg inh
Fc1ccc(NC(=S)Nc2ccc(F)c(Cl)c2)cc1Cl	-	-	-	.	.	92
Cc1ccc(S(=O)(=O)CC2CSc3nc(N)cc(=O)n32)cc1 (stereo unspecified)	-	-	-	-	-	-
CCCCc1ccc(S(=O)(=O)NCCc2ccncc2)cc1	-	-	-	-	-	64.8
O=C(O)NCC1CCCCC1 (tested in a mixture with another compound)	.	.	.	-	.	.
CCOC(=O)c1sc(-c2ccc(F)cc2)cc1NC(=O)Nc1ccccc1OC	9.0	-	-	.	.	-
O=C(CSC1=NS(=O)(=O)c2ccccc21)Nc1ccccc1	-	-	-	-	-	72
C=CCN1C(=O)C(Cc2ccc(OC)cc2)S/C1=N/N=C/c1ccco1 (stereo unspecified)	-	-	-	.	.	-
N#C/C(=C(/O)c1ccco1)c1nc2ccccc2s1	-	-	-	.	.	52
CC(=O)Nc1nc(C)c(Oc2ccc(Cl)cc2Cl)c(=O)[nH]1	32	-	-	-	-	-
CCOC(=O)C(C(=O)Nc1nccs1)C1CCCCC1 (stereo unspecified)	4.7	-	-	-	-	-
COc1ccc(C2OCC3(CO2)SC(=O)NC3=O)cc1 (stereo unspecified)	-	.	-	.	.	.
O=C(O)[C@H]([C@H]1NCCS1)N1C(=O)c2ccccc2C1=O	.	.	.	-	.	.
Cc1ccccc1NC(=O)CN1C(=O)S/C(=C\c2cccn2-c2cccc(C(=O)O)c2)C1=O	-	-	-	.	.	-
O=C(OCCN1C(=O)c2ccccc2C1=O)C1CCN(S(=O)(=O)c2cccs2)CC1	-	-	-	-	-	-
Cc1ccc(/C=C2/SC(=S)N(CCC(=O)N3CCN(c4ccccc4)CC3)C2=O)cc1	-	-	-	.	.	-
Cc1nc(N2CCN(Cc3ccccc3)CC2)nc2c1C(=O)CC(c1ccco1)C2 (stereo unspecified)	5.6	-	-	-	-	-
O=C(O)c1cccc(N2C(=O)C3CC=CCC3C2=O)c1 (stereo unspecified)	-	.	.	-	-	.
O=C(Nc1ccc(OC(F)(F)F)cc1)c1n[nH]c(Cn2cncn2)n1	4.9	.	.	.	.	.
CC(C)NC(=S)N(C)C1(c2ccccc2Cl)CCCCC1=O (stereo unspecified)	-	.	-	.	.	.
O=C1C2CCCN2c2ccc(S(=O)(=O)N3CCOCC3)cc2N1Cc1cccc(C(F)(F)F)c1 (stereo unspecified)	-	142.2	-	.	.	-
CCCCc1nnc(NC(=O)CSc2nc(=O)cc(N)n2-c2ccccc2)s1	-	-	.	-	-	-
CN1CCc2nc3sc(C(=O)C45CC6CC(CC(C6)C4)C5)c(N)c3cc2C1	-	118	-	.	.	-
CC(C#N)Sc1nc2ccccc2c(=O)n1-c1ccccc1 (stereo unspecified)	-	-	-	-	-	-
Cc1cccc2c3nc4ccccc4nc3n(CCCN3C(=O)c4ccccc4C3=O)c12	5.2	.	-	.	.	.
Cc1c(C(=O)NC2CCCc3ccccc32)oc2ccc(S(=O)(=O)N3CCOCC3)cc12 (stereo unspecified)	-	57	-	-	-	-
SMILES	MRP1 act	CD11b adhes enh	Phagocytosis inh	Smad3 FoxH1 inh	MRP resist rev	Mac1 fbg inh
O=C(O)c1c[nH]c2c(C(F)(F)F)cccc2c1=O	-	-	-	-	-	-
O=[N+]([O-])c1ccc(NN=C2c3ccccc3Cc3ccccc32)c([N+](=O)[O-])c1	.	.	.	-	.	.
Cc1nnc(SCC(=O)NCc2ccccc2)[nH]c1=O	-	-	-	63	-	-
CCOc1cc2[nH]c(=O)n(CC3CCC(C(=O)NC(C)CC)CC3)c(=O)c2cc1OCC (stereo unspecified)	.	.	.	-	-	.
CCCCCOc1ccc(OC(=O)c2ccncc2)cc1	-	-	.	-	-	-
O=C(N/N=C/c1ccccn1)c1cc(-c2cccc3ccccc23)n[nH]1	-	-	-	.	.	-
Cc1cc(Br)ccc1NC(=O)CNC(=O)CN1C(=O)NC2(CCCCCC2)C1=O	7.5	-	-	-	-	-
Nc1ncnc2c1ncn2[C@H]1O[C@@H](C(=O)OCCO)[C@H](O)[C@H]1O	.	.	.	-	.	.
Nc1nc(N)c(CCCCc2ccccc2)c(N)n1	.	.	.	-	.	.
O=C(/C=C/c1ccc([N+](=O)[O-])cc1)N1CCN(c2ccccc2F)CC1	35	.	-	.	.	.
O=[N+]([O-])c1ccc(O)c(/C=N/n2cnc3ccccc32)c1	5.2	-	-	.	.	104
CN1CCc2ccccc2[C@H]1Cc1ccccc1NC(=O)c1sc2ccccc2c1Cl	.	.	.	-	.	.
O=C(Nc1ccc(NC(=O)c2sc3ccccc3c2Cl)cc1Cl)c1ccco1	-	.	.	.	.	.
Brc1ccc(OCc2nc(-c3ccccn3)n[nH]2)cc1	8.4	-	-	-	-	-
CN(C)Cc1cc(O)c(O)c(CN(C)C)c1	.	.	.	54	.	.
CN1CCC[C@H]1c1cccnc1.O=C(O)c1ccccc1O.O=C([OH2+])c1ccccc1O.O=C([OH2+])c1ccccc1O.O=C([OH2+])c1ccccc1O.[Mn]	.	.	.	-	.	.
c1coc(CNc2nc3nonc3nc2NCc2ccco2)c1	-	-	-	-	.	62
C/C(=N\NS(=O)(=O)c1ccc(Cl)c([N+](=O)[O-])c1)c1cc2ccccc2o1	-	-	-	.	.	97
Cc1nn(Cc2c(Cl)cccc2Cl)c(C)c1NC(=O)c1cnn2c(C(F)F)cc(-c3ccccc3)nc12	-	116	-	.	.	-
CC(/C=C1\SC(=O)N(CC(=O)Nc2ccc(O)cc2)C1=O)=C\c1ccccc1	8.7	-	.	.	.	-
Nc1ccn([C@@H]2O[C@H](CO)[C@@H](O)[C@@H]2O)c(=O)n1	-	.	.	.	.	.
Cc1ccc(O)c(-c2cc(C(F)(F)C(F)F)nc(-c3ccccc3)n2)c1	-	.	.	-	-	.
O=[N+]([O-])c1ccc(O)c2ncccc12	-	.	.	.	.	.
CCNc1nc(CN2CCCCC2)nc2scc(-c3ccccc3)c12	-	-	-	.	.	78
C=CCN=C1NN=C(c2cc(C)n(CCOC)c2C)CS1	-	.	-	.	.	.
SMILES	MRP1 act	CD11b adhes enh	Phagocytosis inh	Smad3 FoxH1 inh	MRP resist rev	Mac1 fbg inh
Cc1cccc2cc(CN(Cc3cccs3)S(=O)(=O)c3ccc4c(c3)OCCO4)c(=O)[nH]c12	9.3	-	.	.	.	-
Cc1cc(Cl)nc(NC(=O)CSc2ccc(Cl)cc2)n1	.	.	.	-	.	.
O=C(NNC1=C(C(=O)C(F)(F)F)CCC1)c1ccc(Cl)cc1	6.4	-	-	-	-	96
Cc1nn(C)c(C)c1CN(C)C(=O)c1cc2n(n1)C(C(F)(F)F)CC(c1cccs1)N2 (stereo unspecified)	-	.	.	54.4[fluorescence artefact?]	-	.
Cc1cc(N/N=C/c2ccc(O)cc2O)nc(-c2ccccc2O)n1	-	.	-	.	.	.
Cc1ccc(-c2nn(C)c(=O)c3ccccc23)cc1CNC(=O)Cn1nc(-c2ccccc2)c2ccccc2c1=O	-	132.9	-	-	-	-
